A selection: hits, their analogues and other compounds. The true share with any hit is near 28%.
CYP2C9 act – human CYP2C9 activators, primary screen, biochemical, luminescence; actives 1.4% (n = 96,000); recombinant CYP2C9, luciferin-H conversion; stronger effect = higher value; factor 1 = untreated enzyme, 0 = blocked; AID 1024, 2008; Cytochrome P450 2C9 (Homo sapiens), P11712; activation factor at 5 µM;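 active = activation factor of 2 or more for CYP2C9 at a 5 µM dose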
DAT uptake mod – changed hDAT dopamine uptake under cocaine IC80, either direction, primary screen, cocaine antagonist project, cell-based, LLC-PK1 hDAT, [14C]-dopamine uptake, MLSMR. LLC-PK1 hDAT cells, [14C]-dopamine uptake with cocaine IC80; actives deviate in either direction. B-score at 10 µM. actives 1.3% (n = 110,000). AID 449768, 2010;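 active = Z score or B-score, a plate-position-corrected score, falls beyond the plate's 99.7% confidence bounds, in either direction; inactive = both scores lie inside the 99.7% bounds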
CYP2C19 act – human CYP2C19 activators, primary screen, biochemical, luminescence; activation factor at 5 µM; recombinant CYP2C19, luciferin-H EGE luminescence; stronger effect = higher value; 0 = fully inhibited enzyme, 1 = untreated enzyme; 96,000 tested, under 10 active; Cytochrome P450 2C19 (Homo sapiens), P33261;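 active = activation factor of at least 2 at 5 µM in the primary screen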
CYP2C19 inhib – blockers of cytochrome P450 2C19 activity – biochemical, luminescence, ADME assay, primary screen; CYP2C19 Supersomes, luciferin-H EGE luminescence, 30 min; inhibition, % at 5 µM; actives 21% (n = 96,000);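 active = CYP2C19 inhibition above a set limit at 5 µM in the primary screen, cut at about 50% in these data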
D1 mod – D1 CRE-luciferase signal change, two-sided – cell-based, HEK293 D1, dopamine EC30, D1 allosteric modulator project, primary screen; AID 641, 2007; actives 5.9% (n = 58,000); B-score at 10 µM; dopamine EC30 potentiation; actives deviate in either direction;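 active = luminescence count or its row- and column-corrected plate score outside the 99.7% band of the plate's sample wells, on either side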
Target sequence (P21728 whole entry, looked up): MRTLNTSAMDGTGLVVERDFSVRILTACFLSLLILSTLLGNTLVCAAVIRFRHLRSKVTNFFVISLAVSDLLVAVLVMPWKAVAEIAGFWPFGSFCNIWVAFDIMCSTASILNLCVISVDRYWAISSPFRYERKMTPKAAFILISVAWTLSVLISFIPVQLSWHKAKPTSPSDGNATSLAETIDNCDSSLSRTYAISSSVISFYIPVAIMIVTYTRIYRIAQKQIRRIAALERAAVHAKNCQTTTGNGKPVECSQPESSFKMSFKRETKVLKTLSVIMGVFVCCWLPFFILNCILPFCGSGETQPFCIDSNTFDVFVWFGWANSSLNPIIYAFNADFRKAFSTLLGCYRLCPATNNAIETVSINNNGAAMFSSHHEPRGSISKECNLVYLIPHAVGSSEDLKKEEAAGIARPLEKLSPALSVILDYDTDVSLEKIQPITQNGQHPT
CYP2C9 inhib – blockers of cytochrome P450 2C9 activity – biochemical, luminescence, ADME assay, primary screen; CYP2C9 Supersomes, luciferin-H conversion; inhibition, % at 5 µM; actives 20% (n = 96,000); AID 777, 2007;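 active = blocking of liver enzyme CYP2C9 beyond about 50% at 5 µM, limit read from the data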
Numbers stand for hits; - = inactive; . = not tested or not shown.

SMILES | CYP2C9 act | DAT uptake mod | CYP2C19 act | CYP2C19 inhib | D1 mod | CYP2C9 inhib
c1ccc(Nc2nnc(SCc3cccc4ccccc34)s2)cc1 | 2.1 | - | - | - | . | -
c1ccc(Cc2nc3ccccc3n2Cc2ccccc2)cc1 | - | - | - | - | . | 92
Cn1c(=O)oc2cc(S(=O)(=O)Nc3cccc(C(=O)O)c3)ccc21 | - | - | - | - | - | -
CCCCN(CC)Cc1ccc(CNC(=O)Nc2ccc(F)cc2)o1 | - | -5.48 | - | - | . | -
O=C(c1ccccc1F)N(Cc1ccccc1)C1CCS(=O)(=O)C1 (stereo not drawn) | - | - | - | - | - | -
Cc1ccc2[nH]c3c(c2c1)CC/C(=C/c1ccccc1)C3=O | - | - | - | - | . | -
O=c1[nH]c(NCCO)nc2c1C1(CCCC1)Cc1ccccc1-2 | - | - | - | - | . | -
O=C(CCCc1nc(-c2ccccc2)no1)NCc1cccnc1 | - | - | - | - | - | -
NS(=O)(=O)c1ccc(CCNC(=O)[C@@H]2CCCN2S(=O)(=O)c2ccccc2F)cc1 | - | - | - | - | . | 60.7
COc1ccc(S(=O)(=O)N2CCN(C(=O)c3cnc(C)cn3)CC2)cc1 | - | - | - | 50 | . | -
C=CCc1c(C)nc(N)[nH]c1=O | . | - | . | . | . | .
CCN=c1scc(-c2ccc3c(c2)NC(=O)CO3)n1N=C1CCCC1 | - | 5.5 | - | 54 | - | -
O=C(Nc1ccc(Cl)cc1F)C1CCN(S(=O)(=O)c2cccnc2)CC1 | - | - | - | - | - | -
CCc1ccc(N(CC(=O)NC2CCCC2)S(=O)(=O)c2c(C)noc2C)cc1 | - | - | - | - | - | 64
O=C(CSCSCC(=O)Nc1ccc2c(c1)OCO2)Nc1ccc2c(c1)OCO2 | - | - | - | - | - | 80
COC(=O)C1CC(=O)N(CCc2c[nH]c3ccccc23)C1 (stereo not drawn) | - | - | - | 97 | . | -
COC(=O)c1ccc(Cn2nc(C)cc2C)cc1 | - | - | - | 92.7 | . | -
C=CCN1C(=O)CSc2ccc(C(=O)NCc3ccco3)cc21 | - | - | - | - | - | -
COC(=O)[C@H](C)NC(=O)Nc1cc(Cl)ccc1C | - | - | - | - | . | -
CCOC(=O)C[C@H]1c2cc(C(F)(F)F)ccc2S(=O)(=O)N1Cc1ccccc1 | . | - | . | . | . | .
COC(C[C@H](O)C[C@@H](O)COCc1ccccc1)OC | . | - | . | . | . | .
O=C(CCn1c(=O)oc2ccccc21)NCCCN1CCCC1=O | - | - | - | - | - | -
Clc1cccc2sc(N3CCCC3)nc12 | - | - | - | - | -6.55 | -
COc1ccc(C2(O)CC3CCC(C2)N3c2cc(C)nc(-c3ccccc3)n2)cc1 (stereo not drawn) | - | - | - | 53.2 | . | 92.6
CCCCOC(=O)Cn1c(=O)oc2ccc(C)cc21 | 2.2 | - | - | - | - | -
COc1ccc(-c2cc(CCCC(=O)NCc3ccccn3)no2)cc1 | - | - | - | 56 | - | 67
COc1ccc(/C(C)=N/NC(=O)c2nc(C)cc(C)n2)cc1 | 2.3 | - | - | - | . | -
COC(=O)c1ccc(C2CC(=O)NC3=C2C(=O)CCC3)cc1 (stereo not drawn) | - | - | - | - | - | -
Cc1c(C(=O)NCc2ccc3c(c2)OCO3)oc2ccc(S(=O)(=O)N3CCCC3)cc12 | - | - | - | - | . | -
CC(C)c1ccccc1NC(=O)c1ccco1 | . | - | . | . | - | .

Screening data (PubChem)
